Shown are actives, neighbours in structure and some others; about 5.4% of the full set was active somewhere.
HPGD block = HPGD (human) dehydrogenase inhibition | P15428 | purified HPGD, NADH fluorescence kinetic, PGE2 substrate | Potency, µM, hits mostly inhibitors | 4.3% of 150,000 active; active = well fitted inhibition curve with a large enough effect, not every such curve was filed as active; inconclusive = small, poorly fitted or top-dose-only effect, or another doubt; inactive = no such curve, though single readings can be large or run the other way
Target sequence (P15428 whole entry, looked up): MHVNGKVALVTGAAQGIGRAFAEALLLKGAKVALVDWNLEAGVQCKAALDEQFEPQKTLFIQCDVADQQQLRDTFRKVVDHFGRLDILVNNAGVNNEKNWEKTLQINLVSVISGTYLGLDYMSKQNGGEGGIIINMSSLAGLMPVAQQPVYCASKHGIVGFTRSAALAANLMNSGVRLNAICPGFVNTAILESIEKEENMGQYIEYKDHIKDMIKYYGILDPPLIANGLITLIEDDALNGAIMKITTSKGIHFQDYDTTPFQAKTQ
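20 nM HPGD preincubated 15 min at room temperature with compound in 50 mM Tris-HCl pH 8, 0.01% Tween 20. Started with 1 mM NAD+ and 30 uM prostaglandin E2; NADH fluorescence (360/450 nm) read 5 times over 30-s intervals, last minus first.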
12-hLO inh = inhibitors of human 12-lipoxygenase (ALOX12); Potency, µM (top dose mostly 57.1 µM), usual class: inhibitors; purified 12-hLO, xylenol orange hydroperoxide absorbance; 0.12% of 150,000 active; P18054; note: nearly all actives have a fitted effect of over 55% in size
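Purified human 12hLO (150 nM final) was preincubated with compounds for 15 min at room temperature in 25 mM Hepes pH 7.0, 0.01% Triton X-100, then reacted with 40 uM arachidonic acid for 30 min. Hydroperoxide was detected with ferrous iron/xylenol orange.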
ALOX15B inhib = blocks human 15-lipoxygenase 2 activity; O15296; purified 15hLO-2, xylenol orange hydroperoxide absorbance; Potency, µM (titrated, usually from 57.1 µM), most hits filed as inhibitors; 0.56% of 110,000 active; AID 881; note: nearly all actives have a fitted effect of over 60% in size
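Screening format was qHTS against 50 nM purified 15hLO-2 in Hepes pH 7.5 with detergent. Activity follows hydroperoxide formation from 45 uM arachidonic acid, measured as 573:405 nm absorbance ratio of the ferric-xylenol orange complex.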
IMPase Li inh = cell-permeable IMPase inhibitors with lithium potentiation; CHO-M1 cells, IP1 TR-FRET (IP-One), carbachol + lithium; Potency, µM (series often up to 59.4 µM), actives largely listed as inhibitors; 0.35% of 210,000 active; AID 1457;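 note: IP1 builds up when IMPase is blocked and the TR-FRET signal falls; nearly all actives have a fitted effect of over 50% in size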
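IP1 accumulation measured by competitive TR-FRET in lysed CHO-M1 cells after 30 min compound exposure at 37C, with a small lithium addition to potentiate weak responses. Hill-equation AC50 from ratio and donor-channel data.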
PNC assembly inh = inhibitors of perinucleolar compartment assembly; AID 2417; 3.1% of 140,000 active; PC3M PTB-GFP, PNC prevalence imaging, 16 h; hits give low values; activity change (PNC), negative = inhibition, % at 10 µM;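 active = readout at or below -70, meaning at least 70% loss of cells showing the perinucleolar compartment, a nuclear body marking cancer cells; inconclusive = readout between -30 and a set limit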
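PC3M cells stably expressing PTB-GFP, 750–1000 cells/well, treated 16 h at 37 °C with compound (23 nl of library stock), in duplicate. After paraformaldehyde fixation and Hoechst stain, imaged at 20x; PNC prevalence scored by image analysis.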
IMPase cell inh = IMPase inhibition in cells | P97697 | CHO-M1 cells, IP1 accumulation, HTRF TR-FRET ratio | inhibition (IP1 accumulation), % at 46.1 µM | 120,000 tested, under 10 active | AID 901; active = well fitted curve in the direction sought with a large enough effect in the signal ratio, not every such curve was filed as active; inconclusive = small, poorly fitted or top-dose-only effect, or a change in a side signal; inactive = no such curve, though single readings can be large or run the other way; the % refers to the signal ratio;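 note: cells stimulated with carbachol in lithium chloride buffer; higher means more IMPase inhibition seen as more IP1 and lower FRET ratio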
Target sequence (P97697 whole entry, looked up): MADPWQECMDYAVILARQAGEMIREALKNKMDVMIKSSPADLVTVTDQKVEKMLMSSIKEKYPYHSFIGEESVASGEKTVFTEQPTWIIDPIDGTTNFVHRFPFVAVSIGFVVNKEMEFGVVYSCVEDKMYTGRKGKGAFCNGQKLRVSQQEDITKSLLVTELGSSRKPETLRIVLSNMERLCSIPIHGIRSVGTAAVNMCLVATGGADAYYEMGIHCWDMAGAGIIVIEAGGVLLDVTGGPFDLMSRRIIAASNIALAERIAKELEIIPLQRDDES
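CHO-M1 cells (CHO stably expressing M1 receptor), compound up to 46 uM final, stimulated with carbachol (50 uM as added) in buffer with 50mM LiCl, pH 7.4, 30 min at 37C. Cytosolic IP1 read by TR-FRET; AC50 from Hill fits.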
Numbers stand for hits; . = inactive; ? = inconclusive; / = no result given; [ ] = another dose, or the depositor's remark. Unless noted, calls come from the whole dose curve; as a rule, active = well fitted curve in the direction sought with a large enough effect; inconclusive = small, poorly fitted or top-dose-only effect, or another doubt; inactive = no such curve, though single readings can be large; an effect the other way counts as inactive or inconclusive.

SMILES	HPGD block	12-hLO inh	ALOX15B inhib	IMPase Li inh	PNC assembly inh	IMPase cell inh
O=C(Nc1ccc2nn(-c3ccccc3)nc2c1)c1ccco1	?	.	/	.	-100.0	.
Cn1nccc1CNC(=O)c1c(Cl)cnn1C	.	.	/	.	.	/
Cc1cc(SCC(=O)Nc2cccc(S(N)(=O)=O)c2)c(C)cc1Br	/	/	/	.	/	/
O=C(COC(=O)c1cnccn1)c1ccc(OC(=O)c2ccccc2)cc1	.	.	.	.	-126	.
CCNC(=O)[C@H]1O[C@@H](n2cnc3c(N)nc(NCCc4ccc(CCC(=O)O)cc4)nc32)[C@H](O)[C@H]1O	.	/	/	.	/	/
CCN(CC)C[C@@H](O)c1ccc2ccc3ccccc3c2c1	.	.[11.4 µM]	.[11.4 µM]	.	/	/
CCCCCC#CC[C@@H](O)/C=C/C=C/C=C\[C@@H](O)CCCC(=O)O	.	.	/	.	/	/
COc1ccc(CNc2ccc(-c3ccc(OC)cc3)nn2)cc1	.	.	.	.	-87.9	.[9.22 µM]
COc1cc(C(C)=O)ccc1Oc1ncnc2c1cnn2-c1ccc(F)cc1	16µM	.	/	?	?	.
Cc1nn(-c2ccccc2)c(C)c1/C=C/C(=O)OCC(=O)Nc1ncc(C(F)(F)F)cc1Cl	?	.	/	.	-113	/
CSc1ccccc1C(=O)N1CCCCC1	/	/	/	.	/	/
CCOC(=O)c1sc(NC(=O)CSc2nnnn2-c2ccc(C)cc2C)nc1C	.	.	.	10µM	.	.
Nc1nc(-c2ccc3c(c2)NC(=O)CO3)cs1	18µM	.	.	.	?	.
COc1ccc(C(=O)Oc2ccc(F)cc2C(=O)/C=C/c2ccc(OC)c(OC)c2)cc1	.	.	/	.	.	/
Cc1ccc(S(=O)(=O)NC(C(=O)Oc2ccc3c(C)c(Cl)c(=O)oc3c2)c2ccccc2)cc1 (centres undefined)	?	.	/	.	-111	.
CCc1ccc2c(c1)C(C)=CC(C)(C)N2	?	.	?	.	.	?
CCSc1nc2ccccc2n1S(=O)(=O)c1ccccc1	.	.	.	.	.	.
Cc1ccc(NC(=O)CSCC(=O)Nc2ncc3c(n2)CC(c2ccco2)CC3=O)cc1 (centres undefined)	.	.	.[2.29 µM]	.	-85	.
O=C1CCc2nc3ccccc3c(=O)n2N1	.	.	.	.	.	.
CN(C)CCNC(=O)c1ccc(Cc2nc3ccccc3[nH]2)cc1	.	.	/	/	/	/
Nc1nc(C2CC(=O)OC23CCCCC3)cs1 (centres undefined)	.	.	/	.	-118.9	.
CC(=O)OCC1CCCC2=C(C)C(=O)CCC21COC(C)=O (centres undefined)	.	.	/	.	-109	/
O=C(OCn1nnc2ccccc2c1=O)c1cc(-c2ccccc2Cl)nc2ccccc12	.	.	/	.	.	.
COC(=O)c1cc(-c2cccc(OC)c2)on1	.	.	.	.	.	.
CC1=C(C(=O)OC(C)C)C(c2c[nH]c3ccccc23)n2ncnc2N1 (centres undefined)	.	.	.	.	-106	.
SMILES	HPGD block	12-hLO inh	ALOX15B inhib	IMPase Li inh	PNC assembly inh	IMPase cell inh
CCOC(=O)c1c(-c2ccc(C)o2)csc1NC(=O)CSc1nnnn1-c1ccccc1	11.2µM	?	?	.	.	.
O=C(CSC1=NCCN1)c1ccccc1	.	.[11.4 µM]	.[11.4 µM]	.	/	/
CC(C)OC(=O)c1c(NC(=O)c2cccc(C(F)(F)F)c2)sc2c1CCCC2	/	/	/	/	/	.
Cc1oc(-c2cccc(Cl)c2)nc1CN1CCC(C(=O)NCCCN2CCCC2=O)CC1	.	.	.	.	.	.
COC(=O)c1ccccc1NC(=O)CSc1n[nH]c(C)n1	.	.	/	.	-100.0	.
Cc1nn(-c2ccccc2)c2ncc(C(=O)c3cc(Cl)ccc3O)cc12	16µM	.	/	.	.	/
Cc1cc2cc(CNC(=O)NC3CCCCC3)ccc2n1C	28µM	.	.	?	.	.
Cc1ccc2c(nc3s/c(=C/c4cccs4)c(=O)n32)c1C	28.2µM	.	.	.	.	.
CC(NC(=O)c1ccccc1NC(=O)c1ccccc1)C(=O)N1CCOCC1 (centres undefined)	.	.	/	.	-96.6	/
O=C(/C=C/c1ccco1)NC(=S)Nc1cccc([N+](=O)[O-])c1	18µM	.	/	.	?	/
C[C@@H](N=C(N)N)C(=O)O	.	.[11.4 µM]	.[11.4 µM]	.	/	/
CN(C)CCNS(=O)(=O)N(C)C	.	.[11.4 µM]	.[11.4 µM]	.	/	/
CC(/C=N/n1c(-c2cccnc2)n[nH]c1=S)=C\c1ccccc1	3.2µM	.	?	.	.	.
Cc1ccc(NC(=S)NCc2cccs2)cc1	28µM	.	.	.	.	.
Cc1noc(C)c1COC(=O)Cc1ccc(Cl)cc1	.	.	.	.	.	.
O=C1C[C@H]2OCC=C3CN4CC[C@@]5(C(=O)O)[C@H](N1)C2[C@H]3C[C@H]45 (some centres undefined)	.	/	/	.	/	/
COc1ccc(N(CC(=O)Nc2ccc(C)cn2)S(=O)(=O)c2c(C)noc2C)cc1	.	.	.	.	-80	.
CCOC(=O)CCN1CCN(C(=O)c2ccc(-n3c(=O)c(=O)[nH]c4ccccc43)cc2)CC1	.	.	/	/	/	/
COc1cccc(-c2cc(=O)c3ccc(OC)cc3o2)c1	?	.	.	.	/	/
CCOC(=O)C1CCCN(C(=O)c2cn(CC)c(=O)c3cc(OC)c(OC)cc23)C1 (centres undefined)	.	.	.	.	.	.
O=C(CSCc1ccco1)c1cccs1	16µM	.	.	.	.	.
CCCOc1ccccc1Cn1c(=O)sc2ccccc21	/	/	/	/	/	.
Cc1nn2c(N)c(C#N)cnc2c1-c1ccc(Cl)cc1	?	.	.	11.2µM	.	.
Cc1nc(SCc2ccccc2)c([N+](=O)[O-])[nH]1	.	.	/	.	-107.3	/
COc1ccc(C2C=C(c3ccc(Br)cc3)Nc3nc(N4C(=O)CCC4=O)nn32)cc1 (centres undefined)	?	.	.	.	.	.
SMILES	HPGD block	12-hLO inh	ALOX15B inhib	IMPase Li inh	PNC assembly inh	IMPase cell inh
Cc1cc(C)n2nc(SCC(=O)Nc3ccccc3)nc2n1	/	/	/	.	/	.
Cc1ccc(OCCCC(=O)NCc2ccco2)cc1	25µM	.	.	.	.	.
COc1ccc(NC(=O)c2ccco2)cc1NC(=O)c1cccc(C)c1OC	/	/	/	/	/	.
Cc1[nH]c2ccccc2c1C(=O)CSC(=S)N1CCCCC1	25µM	.	/	.	.	/
COc1cccc(NC(=S)NCCN2CCOCC2)c1	.	.	/	.	-91	/
Cc1c(Cl)cccc1NC(=O)c1ncn(-c2ccccc2)n1	/	/	/	/	/	.
O=C(NC1CCCc2ccccc21)c1ccc(CNc2c(N3CCOCC3)c(=O)c2=O)cc1 (centres undefined)	.	.	/	.	.	.
N#Cc1cccc(NC(=O)N2CC[C@@]3(CCCN(S(=O)(=O)c4ccccc4)C3)C2)c1	.	.	.	.	/	/
O=C(NCc1ccccc1)C1CC2CCCC(C1)C2=O (centres undefined)	.	.	.	.	?	.

Source: PubChem
